Shown are actives, neighbours in structure and some others; about 0.97% of the full set was active somewhere.
Mtb BioA inh: M. tuberculosis BioA enzyme inhibitors, primary screen, biochemical, plate reader, single point, HTS. purified M. tuberculosis BioA enzyme. inhibition, % at 9.99 µM. actives 0.096% (n = 360,000). AID 602481, 2012; in the data active = inhibition above about 40%; inconclusive = no clear call, values can overlap the other calls
RecA splice inh: Mtb RecA intein splicing inhibitors, primary screen, biochemical, fluorescence, HTS; Protein RecA (Mycobacterium tuberculosis (strain ATCC 25618 / H37Rv)), P9WHJ3; cell-free RecA intein splicing; inhibition, % (test concentration not listed); actives 0.75% (n = 290,000); AID 2221, 2009; in the data active = inhibition above about 30%; inconclusive = no clear call, values can overlap the other calls;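 note: 0% = vehicle wells and 100% = reference inhibitor control wells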
FadD28 FP inh: inhibitors of FadD28 bisubstrate probe binding, primary screen, biochemical, fluorescence polarization, single point; AID 588549, 2011; inhibition, % at 12.5 µM; actives 0.22% (n = 360,000); in the data active = inhibition above about 8.5%, passing the limit was not always enough; inconclusive = no clear call, values can overlap the other calls
Mtb UGM inh: M. tuberculosis UGM enzyme inhibitors, primary screen, biochemical, fluorescence polarization, single point; UDP-galactopyranose mutase (Mycobacterium tuberculosis (strain ATCC 25618 / H37Rv)), …; purified UGM, fluorescence polarization probe displacement; inhibition, % at 10 µM; actives 0.06% (n = 320,000); AID 504406, 2011; in the data active = inhibition above about 10%, passing the limit was not always enough; inconclusive = no clear call, values can overlap the other calls
Target sequence (P9WIQ1 whole entry, looked up): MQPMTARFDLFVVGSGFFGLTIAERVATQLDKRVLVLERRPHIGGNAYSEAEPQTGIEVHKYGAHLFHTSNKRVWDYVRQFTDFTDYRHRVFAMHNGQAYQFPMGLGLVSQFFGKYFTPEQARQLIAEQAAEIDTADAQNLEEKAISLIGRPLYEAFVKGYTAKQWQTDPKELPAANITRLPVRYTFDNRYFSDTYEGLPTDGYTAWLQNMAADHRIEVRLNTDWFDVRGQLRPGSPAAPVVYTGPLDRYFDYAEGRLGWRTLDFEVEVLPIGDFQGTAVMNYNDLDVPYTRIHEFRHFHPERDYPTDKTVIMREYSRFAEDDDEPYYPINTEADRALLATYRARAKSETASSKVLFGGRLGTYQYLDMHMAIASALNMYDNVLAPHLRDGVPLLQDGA
Rv3671c inh: Rv3671c serine protease inhibitors, primary screen, biochemical, fluorescence polarization, M. tuberculosis H37Rv; actives 0.048% (n = 320,000); inhibition, % at 5.96 µM; P9WHR9; AID 2606, 2010; in the data active = inhibition above about 38%;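 note: extracellular domain of Rv3671c used as enzyme; 0% = enzyme with DMSO and 100% = no enzyme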
TcdB inh: TcdB glycohydrolase inhibitors, primary screen, biochemical, single point, plate reader; actives 0.24% (n = 350,000); TcdB glycohydrolase enzymatic assay; Toxin B (Clostridioides difficile), P18177; inhibition, % at 9.99 µM; AID 652162, 2013; in the data active = inhibition above about 10%
* marks the source's active call; other numbers are inactive results; i = inactive; ? = inconclusive; nt = no result shown.

SMILES	Mtb BioA inh	RecA splice inh	FadD28 FP inh	Mtb UGM inh	Rv3671c inh	TcdB inh
CN1C=CC(=CC=C2C=CC(=O)C=C2)C=C1	-1	-1	-4	0	-10	27*
COc1ccc(NC(=O)Nc2ccc3c(c2)[C@@H]2C[C@H](CC(=O)N[C@@H](C)c4ccccc4)O[C@H](CO)[C@@H]2O3)cc1	nt	nt	nt	nt	nt	-2
Cc1cccc(S(=O)(=O)N2C[C@H](O)COC[C@@H]3O[C@H](CC(=O)Nc4ccc(-c5ccccc5)cc4)CC[C@H]32)c1	0	nt	nt	nt	nt	0
Cc1ccccc1C1=C/C(=C(\SS/C(C(=O)c2ccc(OCC(=O)O)c(Cl)c2Cl)=C2\C=C(c3ccccc3C)SS2)C(=O)c2ccc(OCC(=O)O)c(Cl)c2Cl)SS1	nt	nt	73*	nt	nt	-2
CCOc1ccc(C(C(=O)NC2CCCCC2)N(C(=O)c2ccccn2)c2cccnc2)cc1 (stereo unspecified)	nt	1	-1	0	7	1
COCC(=O)N1CC[C@H]2[C@H](CO)Nc3ccc(-c4cccc(C(=O)N(C)C)c4)cc3[C@H]21	2	nt	nt	nt	nt	nt
CC(C)(C)c1cc(NC(=O)CCl)n(-c2ccccc2)n1	-1	38*	1	0	-1	2
CC1(C)CC(=O)C2=C(C1)NC1=C(C(=O)c3ccccc31)C2c1ccccc1 (stereo unspecified)	nt	11	6	nt	14	5
CCc1sc(/C=C(/C#N)C(N)=S)cc1[N+](=O)[O-]	nt	nt	18*	nt	nt	0
COc1cc2c(c(O)c1OC)C1Cc3ccc(OC)c(OC)c3CN1CC2 (stereo unspecified)	1	nt	1	nt	nt	2
C[C@H](CO)N1C[C@H](C)[C@@H](CN(C)Cc2ccncc2)Oc2cc(-c3ccccc3F)ccc2S1(=O)=O	3	nt	nt	nt	nt	0
CCOC(=O)C1=C(C)OC(=Cc2ccc(OC)cc2)C1=O	-1	nt	-1	nt	nt	-6
Cc1ccc(S(=O)(=O)Nc2cccc3c2O[C@@H](CN(C)S(=O)(=O)c2cccs2)[C@H](C)CN([C@@H](C)CO)C3=O)cc1	18	nt	nt	nt	nt	0
CCOC(=O)N1CCN(C(=S)NC(=O)c2ccc(F)c(F)c2)CC1	nt	-2	0	-2	1	11*
COC(=O)c1ccc2c(c1O)C(=O)c1ccccc1C2=O	nt	44*	-5	0	-3	nt
CCN(CC)c1ccc(NC2CC(=O)N(CCc3ccc(OC)cc3)C2=O)cc1 (stereo unspecified)	-1	-4	8.7*	-2	1	0
COc1ccc(/C=C2\SC(=O)N(CC(=O)Nc3cccc(C)c3)C2=O)cc1O	-1	0	26*	-2	-54	1
COc1ccc(NC(=O)c2cc(S(=O)(=O)N3CCc4ccccc43)cn2C)cc1OC	0	1	1	-1	12	16*
CN1[C@@H]2c3ccc(C4=CCCC4)c(=O)n3C[C@@H]2[C@@H](CO)[C@@H]1C(=O)NCc1ccccc1F	1	nt	nt	nt	nt	0
CCNC(=O)C[C@@H]1CC[C@@H]2[C@H](COC[C@@H](O)CN2C(=O)c2cc(Cl)cc(Cl)c2)O1	0	nt	nt	nt	nt	nt
CCOC(=O)C1=C(Cc2ccc(OC)cc2)C(=O)c2ccccc2C1=O	-1	nt	4	nt	nt	nt
COC(=O)C1=C(c2ccc(F)cc2OCc2ccccc2)C[C@@H]2CC[C@H]1N2C(=O)NCCOc1ccccc1	-1	nt	-4	-1	-14	10*
CCCNC(=O)Nc1ccc2c(c1)OC[C@H](C)N(C(=O)C1CC1)C[C@@H](C)[C@H](OC)CN(C)C2=O	3	nt	nt	nt	nt	-3
O=C(N/N=C/c1cc(Br)c(O)c(Br)c1)c1cc2c(ccc3ccccc32)o1	2	-14	25*	0	nt	2
CCN1C(=C2C(=O)c3ccccc3C2=O)C=Cc2ccccc21	1	-2	-5	1	-2	nt
SMILES	Mtb BioA inh	RecA splice inh	FadD28 FP inh	Mtb UGM inh	Rv3671c inh	TcdB inh
Cc1ccc(Nc2ccc(N)cc2S(=O)(=O)O)cc1	4	2	85*	0	-2	0
C[C@H]1CN([C@@H](C)CO)C(=O)Cc2cc(NC(=O)CCCN(C)C)ccc2O[C@H]1CN(C)S(=O)(=O)c1ccc(F)cc1	-2	nt	nt	nt	nt	1
Cc1c(CNC(=O)c2c([N+](=O)[O-])cnn2C)cnn1C	2	-2	0	-1	-1	24*
O=S(=O)(O)c1cccc2c(N=Nc3ccc(O)c4ncccc34)cccc12	3	10	28*	1	27	-2
O=C(OCC(=O)N1CCCc2ccccc21)c1ccc(C(F)(F)F)cc1	-1	0	-4	-3	4	11*
COC(=O)COc1ccc(C(=O)OC)cc1	0	0	0	-2	-5	nt
Oc1cccc2cc3cccc(O)c3c(O)c12	-2	-2	-7	1	38*	nt
Cc1cc(/C=C(\C#N)C(=O)N2CCCCC2)cc(C)c1O	0	2	-1	0	-5	12*
Cc1ccc(-c2cc3c(nn2)-c2ccccc2C3=O)cc1	-1	12	-3	2	5	0
Cc1ccc(S(=O)(=O)N(C(=O)c2ccncc2)c2ccc3oc4c(c3c2)CCCC4)cc1[N+](=O)[O-]	0	-2	-4	0	-60	nt
C[C@H](CO)N1C[C@H](C)[C@H](CN(C)C(=O)c2ccncc2)Oc2cc(/C=C/c3ccccc3)ccc2S1(=O)=O	2	nt	nt	nt	nt	1
COc1cccc(S(=O)(=O)Nc2ccc3c(c2)[C@H]2C[C@@H](CC(=O)NCC(F)(F)F)O[C@@H](CO)[C@H]2O3)c1	-1	nt	nt	nt	nt	-1
O=C(Nc1ccc2c(c1)OCCO2)c1cc2ccccc2o1	6	nt	-3	-2	7	10*
O=C(O)c1cccc2cccc(-c3c4ccc(=O)c(O)c-4oc4c(O)c(O)ccc34)c12	nt	nt	44*	nt	nt	2
CSc1ccc(C=NNc2ccc(S(=O)(=O)Nc3ccccc3C(=O)O)cc2[N+](=O)[O-])cc1	1	nt	5	-2	9	2
Cc1ccc(C)n1C(CC(=O)O)c1ccc(C#N)cc1 (stereo unspecified)	nt	-2	11*	2	0	0
O=C1c2ccccc2C(=O)c2[nH]cnc21	-2	24	-2	-6	nt	1
CN(N=Nc1ccc([N+](=O)[O-])cc1)c1ccccc1	-7	-1	0	26*	-7	0
COc1cc(/C=C/C(=O)OCC(=O)c2ccc[nH]2)ccc1O	1	nt	-2	nt	nt	15*
CCCCCCCCCCn1c2c(c(=N)c3c1CCC3)CCC2	10	32*	-9	-2	6	nt
NS(=O)(=O)c1ccc(NC(=S)NCc2ccc3c(c2)OCO3)cc1	nt	12	0	0	2	12*
COc1ccc(NC(=O)c2cc(C)nc3ccccc23)c(OC)c1	nt	0	-2	-2	-2	12*
CC(=O)c1ccc2c(c1)C1C(Cl)C(Sc3ccccc3[N+](=O)[O-])CC1C(C(=O)O)N2 (stereo unspecified)	nt	nt	20*	-2	2	nt
